Only some compounds are listed: those with a hit (about 4.2% of all), similar ones and a draw of the others.
ssDAF-12 act: activators of S. stercoralis DAF-12 nuclear receptor | HEK293 ssDAF-12/GRIP1 lit1-tk-luc reporter, luminescence; % of 3 µM dafachronic acid response | activation, % at 6.8 µM | 1% of 370,000 active;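 active = activation above the mean over all tested compounds plus 3 SD, cut at about 0.9% in these data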;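 note: 0% = DMSO-only wells and 100% = 3 µM delta7-dafachronic acid wells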
hcDAF-12 act: activates DAF-12 receptor from parasite H. contortus | HEK293 hcDAF-12 lit1-tk-luc reporter, luminescence; 0% DMSO, 100% Δ7-dafachronic acid | activation, % at 6.8 µM | 1.4% of 370,000 active | AID 652067;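 active = activation above the mean of all tested compounds plus 3 SD, cut at about 5.5% in these data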;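 note: 100% = response to 3 µM Δ7-dafachronic acid high control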
hgDAF-12 ag: activates the H. glycines DAF-12 receptor ligand-binding domain; activation, % at 6.8 µM; AID 687014; 1.8% of 370,000 active; HEK293 GAL4-hgDAF12 UAS-luciferase reporter, agonist luminescence; normalized to butyrate control;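 active = activation above a cutoff set at the mean of all screened compounds plus 3 SD, cut at about 10% in these data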;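 note: 0% = DMSO wells and 100% = sodium butyrate wells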
SMARCA2 act: activators of SMARCA2 function; MG213 cells, MMTV-luciferase reporter, dexamethasone, overnight; activation, % at 9.1 µM; 1% of 370,000 active; in the data active = activation above about 7.8%;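 note: 0% = vehicle wells and 100% = reference activator wells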
DAX1 inh: inhibitors of DAX1 repression of SF-1 activated StAR promoter | HEK293T StAR-luciferase reporter, SF-1/DAX-1 repression relief | inhibition, % at 6.8 µM | 1.1% of 370,000 active | AID 652010;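 active = inhibition above the mean over all tested compounds plus 3 SD, cut at about 3.6% in these data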;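 note: 0% = DAX-1 cells with DMSO and 100% = cells lacking DAX-1 with DMSO; higher inhibition means more luminescence from relief of DAX-1 repression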
SMARCA2 act conf: SMARCA2 activation, confirmation screen; shares compounds with SMARCA2 act; MG213 cells, MMTV-luciferase with dexamethasone, luminescence, overnight; MG213 cells expressing E1A, Rb sequestered; DMSO wells 0%, reference activator 100%; activation, % at 9.1 µM; 30% of 3,500 active; AID 652260;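 active = activation above its plate's cutoff, the mean activation of tested wells plus 3 SD, cut at about 7.9% in these data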
VP16 Luc act: activates GAL4-VP16 luciferase, flagging SMARCA2 activator hits | HEK293 GAL4-VP16 pG5luc reporter, luciferase luminescence; scaled: DMSO wells 0%, SAHA wells 100% | 41% of 3,500 active | shares compounds with SMARCA2 act | activation, % at 9.1 µM;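 active = activation above the solvent-only control well mean plus 3 SD, averaged across control plates, cut at about 5.2% in these data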
* = called active by the depositor; . = not tested or not shown.

SMILES | ssDAF-12 act | hcDAF-12 act | hgDAF-12 ag | SMARCA2 act | DAX1 inh | SMARCA2 act conf | VP16 Luc act
CCn1c2ccccc2c2nnc(SCC(N)=O)nc21 | -1 | -2 | -1 | 3 | 0 | . | .
O=C(NCCc1cn2ccccc2n1)c1ccccc1F | -1 | -2 | -1 | 3 | 0 | . | .
CC(C)c1ccc(/C=N/NC(=O)c2c(Cl)cnn2C)cc1 | 0 | 1 | 13* | 11* | 3 | 15* | 4
OC(c1ccccc1)(c1ccccc1)C1CCN(CCCOc2ccncc2)CC1 | 0 | 0 | 1 | 3 | 1 | . | .
CCC[C@H]1[C@@H](NC(=O)c2cccc(N(C)C)c2)CC[C@@]23CCCN2C(=O)CCC[C@@H]13 | -2 | -3 | 3 | . | . | . | .
Cc1ccc2nc(C3CCCCC3)c(CC(C)(C)C)n2c1 | 0 | 0 | -1 | 0 | 0 | . | .
CCCCNc1c(-c2cc3ccccc3o2)nc2nc(C)cc(C)n12 | -1 | 4 | 6 | 0 | 3 | . | .
CCC(CC)c1nnc(NC(=O)c2ccc3c(c2)OCO3)s1 | 1 | 2 | 5 | 10* | 1 | 3 | 6.6*
COc1ccc(NC(=S)N=Nc2c(O)[nH]c3ccccc23)cc1 | -1 | 2 | 2 | -1 | -1 | . | .
CCc1ccn2cc(-c3ccc4c(c3)OCO4)nc2c1 | -2 | 1 | -3 | -5 | 0 | . | .
Oc1ccc(NC(=S)N=Nc2c(O)[nH]c3ccccc23)cc1 | 0 | 2 | 4 | 9.7* | 1 | 4 | 15*
COc1ccc2nc3oc(C(=O)N4CCCCC4)cc3cc2c1 | 1 | 5 | 10 | 3 | 3 | . | .
Cc1ccccc1-c1cc2nc(NCc3ccncc3)n(C)c(=O)c2s1 | -1 | 1 | 4 | 11* | 1 | 3 | 3
CCC(CC)c1nnc(NC(=O)COc2ccc3c(c2)OCO3)s1 | -2 | -1 | -1 | -3 | 0 | . | .
CCCCc1ccc(NC(=O)COCC)cc1 | -1 | 0 | 4 | 8.1* | 0 | 3 | 5
Cc1cc(C(=O)COC(=O)c2ccc(NC(=O)CC#N)cc2)c(C)n1C1CC1 | -1 | -1 | 4 | 4 | 3 | . | .
O=C(NC1CCCCN(Cc2ccc(Cl)cc2)C1=O)c1cc(-c2ccccc2)no1 (stereo unspecified) | 0 | 3 | -1 | -3 | -2 | . | .
CCC[C@H]1OC(=O)[C@@H]2CCCN2C(=O)[C@H]([C@H](C)Cc2ccccc2)NC(=O)[C@@H]2CCCN2C(=O)[C@@H]2CCCN2C(=O)[C@H](C(C)C)OC(=O)[C@@H]2CCCN2C(=O)[C@H](C(C)C)NC(=O)C1(C)C | -2 | -2 | -4 | . | . | . | .
Cc1cc(Cl)c2oc(C(=O)NCCC3CCCCO3)c(C)c2c1 (stereo unspecified) | 0 | 4 | 5 | 8.9* | 3 | 3 | 5
CCOC(=O)CSc1nc(C)c(C(C)=O)cc1C#N | -1 | 0 | 6 | 8.2* | 1 | 2 | 0
CCn1c2ccccc2c2nnc(SCc3ccccc3)nc21 | 0 | 5 | 0 | 8.2* | 0 | -2 | -1
COc1ccc(NC(C)=O)c(C)c1 | -2 | -2 | 0 | -3 | 0 | . | .
O=C(Cc1cccs1)Nc1ccc(-c2nc3ccccc3[nH]2)cc1 | 0 | 2 | 7 | 8.8* | 2 | 7 | 13*
O=C(NN=C1CCCCCC1)c1ccc2c(c1)OCO2 | -1 | -1 | 10 | 10* | 0 | 3 | 4
OCCN1CCN(c2nc(-c3ccccc3)c3cc(Cl)ccc3n2)CC1 | -1 | -1 | -2 | 2 | -1 | . | .
SMILES | ssDAF-12 act | hcDAF-12 act | hgDAF-12 ag | SMARCA2 act | DAX1 inh | SMARCA2 act conf | VP16 Luc act
Cc1ccc(C(=O)N/C(=C/c2ccc(-c3ccc([N+](=O)[O-])cc3)o2)C(=O)NCCCN(C)C)cc1 | -1 | -3 | -2 | 9.5* | 0 | 12* | 0
CC1(C)Cc2c(c(-c3ccco3)nc3sc4c(NCCCO)ncnc4c23)CO1 | -2 | -4 | -5 | 10.0* | -1 | 15* | 1
Clc1cccc(Cc2c(C3CCCCC3)nc3ccc(Br)cn23)c1 | -1 | 0 | 1 | 5 | 0 | . | .
CN(C)c1ncnc2c1nnn2C1OC(CO)C(O)C1O (stereo unspecified) | -1 | 2 | -11 | 13* | 0 | 17* | -3
C[C@@H](NC(=O)[C@@H]1CCCN1C(=O)[C@@H]1CCCN1C(=O)c1ccccc1)c1ccccc1 | -1 | 1 | -1 | -4 | -1 | . | .
C[C@@H]1COc2cc(N3CCC[C@H]3CO)ccc2S(=O)(=O)N1 | -1 | 0 | 0 | 8.0* | 2 | -4 | -1
Fc1ccc(N/N=C/c2cccnc2)c(F)c1 | -2 | 0 | 2 | 8.4* | 0 | 1 | 1
N#Cc1c(SCC(=O)Nc2nc3ccc(Br)cc3s2)sc2c(O)cc(=O)[nH]c12 | 0 | 4 | 0 | -3 | 0 | . | .
Cc1ccccc1S(=O)(=O)N1CCC(c2nc3ccccc3o2)CC1 | -1 | -3 | -1 | -4 | 0 | . | .
Cc1cc(C)nc(NS(=O)(=O)c2ccc(NC(=O)C3CC(=O)N(c4ccccc4)C3)cc2)n1 (stereo unspecified) | -2 | -1 | -1 | 8.2* | 1 | -2 | 1
Cc1ccc(C)c(NC(=O)c2ccccn2)c1 | -1 | 1 | 5 | -2 | 1 | . | .
Cc1ccccc1CNC(=S)OC1CCC12CCC(c1ccccc1)CC2 (stereo unspecified) | -1 | 1 | -2 | 2 | 0 | . | .
COC(=O)[C@]12C[C@H](CC(=O)N3CCSCC3)C(=O)N(CCc3ccc(OC)c(OC)c3)C1=C[C@H](C(C)(C)C)O[C@@H]2C | -1 | -2 | -2 | -2 | 0 | . | .
O=C1Nc2ccccc2C1(c1ccccc1)c1ccccc1 | -1 | -1 | 2 | 11* | 0 | 3 | -2
CC(C)[C@H](NC(=O)c1ccc(Cl)cc1Cl)C(=O)N1CCC[C@H]1C(=O)NCCc1ccccc1Cl | -1 | 0 | 2 | 4 | 0 | . | .
CCOc1ccc(-c2nnc(NC(=O)Cc3cc(OC)c(OC)c(OC)c3)o2)cc1 | 0 | 2 | 1 | 8.4* | 0 | 0 | 4
Cc1cccc(C)c1-n1nnnc1C1(C)CCC(=O)N1Cc1cccs1 (stereo unspecified) | -1 | 0 | 2 | -2 | 1 | . | .
COC(=O)C1=C(C)N(Cc2cccc(C(F)(F)F)c2)C(=NCc2ccc3c(c2)OCO3)NC1c1ccccc1 (stereo unspecified) | -1 | 0 | 1 | -5 | -1 | . | .
CCN(CC)CCNc1ncnc2c1sc1nc(N3CCCC3)c3c(c12)CC(C)(C)OC3 | 0 | 1 | -3 | 8.3* | 2 | 4 | 0
COc1ccc(-c2nnc(SCC(=O)Nc3cccc(Cl)c3)o2)cc1 | -1 | 3 | 2 | 12* | 1 | 1 | 7.2*

Source: PubChem
